From PubChem BioAssay AID743286 (National Center for Advancing Translational Sciences (NCATS), 2014)
Out of some 1,100 compounds screened, about 340 (31%) were called active. Inconclusive results (about 40%) are left out. Calls come from the whole dose curve; as a rule, active = well fitted inhibition curve with a large enough effect; inconclusive = small, poorly fitted or top-dose-only effect; inactive = flat fitted curve, though single readings scatter. Only a sample is shown. A call without a number means that no potency is given here.

Each molecule was assayed against Phosphatidylinositol 5-phosphate 4-kinase type-2 alpha (Homo sapiens) (UniProt P48426) (assay: qHTS for Inhibitors of PI5P4K: Confirmation in Primary Assay). Conditions: PI5P4Kalpha enzyme, ADP-Glo luminescence, 60 min; series mostly up to 76.9 µM.
In short: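 PI5P4Kα with PI5P substrate in 0.038 M HEPES pH 7.4, 0.28 mM EGTA, 0.1% CHAPS, 5% DMSO; reaction started with 5 µM ATP (final), 60 min at room temperature. ADP formed read by ADP-Glo luminescence end-point.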
Note: nearly all actives have a fitted effect of over 65% in size.
Potency is the fitted concentration of half-maximal effect.

Sequence of Phosphatidylinositol 5-phosphate 4-kinase type-2 alpha (Homo sapiens) (P48426 whole entry, looked up): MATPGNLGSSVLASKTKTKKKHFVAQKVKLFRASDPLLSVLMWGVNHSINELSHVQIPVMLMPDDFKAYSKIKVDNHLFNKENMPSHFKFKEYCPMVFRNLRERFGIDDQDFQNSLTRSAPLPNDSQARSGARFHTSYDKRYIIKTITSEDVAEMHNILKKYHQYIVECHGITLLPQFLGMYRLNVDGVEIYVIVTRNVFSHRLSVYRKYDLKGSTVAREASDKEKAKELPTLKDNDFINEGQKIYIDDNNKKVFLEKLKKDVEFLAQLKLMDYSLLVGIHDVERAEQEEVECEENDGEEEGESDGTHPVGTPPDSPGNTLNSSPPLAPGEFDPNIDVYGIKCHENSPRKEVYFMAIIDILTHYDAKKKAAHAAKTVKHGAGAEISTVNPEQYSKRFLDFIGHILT

**Q.** `CN(c1cccc(NC(=O)c2ccc(N(C)S(=O)(=O)c3ccccc3)cc2)c1)S(C)(=O)=O` was tested. Which Potency did it give?
**A.** inactive

**Q.** Which Potency does the source give for `CCNC(=O)COC(=O)c1cc(-c2ccco2)nc2ccccc12` here?
**A.** 14.1 µM (active)

**Q.** Which Potency does the source give for `Cc1cc(C)c2nc(-c3ccccn3)cc(C(=O)Nc3ccc(S(=O)(=O)Nc4onc(C)c4C)cc3)c2c1` here?
**A.** 8.91 µM (active)

**Q.** Which Potency does the source give for `CC(C)C(=O)Nc1ccccc1N1CCN(S(C)(=O)=O)CC1` here?
**A.** inactive

**Q.** How did the Potency turn out when `Cc1csc(=O)n1CCC(=O)OCC(=O)Nc1ccc(N2CCOCC2)cc1` was run?
**A.** inactive

**Q.** `O=C(CSc1nc(-c2ccccc2)cc(=O)[nH]1)N1CCc2ccccc21` was tested. Which Potency did it give?
**A.** inactive

**Q.** Which Potency does the source give for `COc1cccc(NS(=O)(=O)c2ccc3c(c2)C2C=CCC2C(c2ccc(C(=O)O)cc2)N3)c1` (configuration not stated) here?
**A.** 31.6 µM (active)

**Q.** `COc1cc(NC2=Nc3cccc4cccc2c34)cc(OC)c1OC` was tested. Which Potency did it give?
**A.** inactive

**Q.** With `N#Cc1ccc(COC(=O)CC(NC(N)=O)c2ccc(Cl)cc2)cc1` (configuration not stated) as the molecule, how does the Potency read?
**A.** inactive

**Q.** `O=C(Oc1ccc2c(c1)OCO2)c1cc2c(s1)CCC2` was tested. Which Potency did it give?
**A.** 2.24 µM (active)

**Q.** For `Cc1cc(O)ccc1Nc1cc(-c2cccc(N(C)C)c2)ncn1`, which Potency is on record?
**A.** 12.6 µM (active)

**Q.** For `Nc1c(C(=O)O)cnc2c(-c3ccc(Cl)cc3)cnn12`, which Potency is on record?
**A.** 6.31 µM (active)

**Q.** How did the Potency turn out when `CC(C)C(=O)Nc1nnc(NC(=S)Nc2ccccc2)s1` was run?
**A.** 20 µM (active)

**Q.** With `Cc1cccnc1NC(=O)CSc1nnc(COc2ccc(C(C)C)cc2)n1C` as the molecule, how does the Potency read?
**A.** inactive

**Q.** For `O=C(Cc1ccc(Cl)cc1Cl)Nc1cccc(S(=O)(=O)Nc2ccccc2F)c1`, which Potency is on record?
**A.** 3.98 µM (active)

**Q.** With `Cc1ccc(C(c2cc(Cl)c3cccnc3c2O)N2CCN(C)CC2)cc1` (configuration not stated) as the molecule, how does the Potency read?
**A.** 15.8 µM (active)

**Q.** How did the Potency turn out when `COc1cc(Cl)c(C)cc1NC(=O)CSc1sc2c(O)cc(=O)[nH]c2c1C#N` was run?
**A.** 5.01 µM (active)

**Q.** Which Potency does the source give for `CCNC(=O)c1ccccc1SCC(=O)Nc1ccc(F)cc1` here?
**A.** inactive

**Q.** `CC(C)c1ccc(CNc2nc(NCC3CC3)nc3ccsc23)cc1` was tested. Which Potency did it give?
**A.** inactive

**Q.** With `Cc1cc(C)c(NC(=O)OCCN2CCOCC2)c(C)c1` as the molecule, how does the Potency read?
**A.** inactive

**Q.** With `O=C(NCCN1CCN(c2ccccc2)CC1)C1CCCN(S(=O)(=O)c2cnc[nH]2)C1` (configuration not stated) as the molecule, how does the Potency read?
**A.** inactive

**Q.** `Cc1c(Cl)cccc1NC(=O)Cn1nnc(C(=O)NCc2cccs2)c1N` was tested. Which Potency did it give?
**A.** inactive

**Q.** For `O=C(Nc1ccc2c(c1)OCCO2)c1ccccc1F`, which Potency is on record?
**A.** inactive

**Q.** With `CN(C(=O)c1ccc(Br)o1)C1CCS(=O)(=O)C1` (configuration not stated) as the molecule, how does the Potency read?
**A.** inactive

**Q.** How did the Potency turn out when `O=C1COc2ccc(S(=O)(=O)NCCc3ccccc3)cc2N1` was run?
**A.** inactive

**Q.** How did the Potency turn out when `CCn1c(C(=O)OC)cc2c1ccn2-c1ccc(F)cc1` was run?
**A.** inactive

**Q.** `CCc1ccc(C2CC(=O)N3CN(c4ccccc4)CSC3=C2C#N)cc1` (configuration not stated) was tested. Which Potency did it give?
**A.** 28.2 µM (active)

**Q.** How did the Potency turn out when `Clc1ccc2nc(CSc3nc4ccccc4o3)cn2c1` was run?
**A.** inactive

**Q.** With `COC(=O)c1ccc2c(c1)/C(=C/c1cc(Br)c(O)c(Br)c1)C(=O)N2` as the molecule, how does the Potency read?
**A.** 0.823 µM (active)

**Q.** Which Potency does the source give for `COc1ccc(OC)c(C2CC(=O)N3CN(c4cccc(Cl)c4)CSC3=C2C#N)c1` (configuration not stated) here?
**A.** inactive

**Q.** `COCCCNC(=O)c1ccc2c(=O)n(CC3CCCO3)c(=S)[nH]c2c1` (configuration not stated) was tested. Which Potency did it give?
**A.** inactive

**Q.** `N#Cc1c(SCC(=O)Nc2nncs2)sc2c(O)cc(=O)[nH]c12` was tested. Which Potency did it give?
**A.** 8.91 µM (active)

**Q.** With `COc1ccccc1NC(=O)Cc1nnc(SCC(=O)Nc2ccccc2F)n1C` as the molecule, how does the Potency read?
**A.** inactive

**Q.** With `COc1ccc(C(=O)c2sc(Nc3ccccc3F)nc2N)cc1` as the molecule, how does the Potency read?
**A.** 5.62 µM (active)

**Q.** For `COc1ccc(CCn2c(O)cc3nn(-c4nc5ccccc5s4)c(=O)c-3c2C)cc1`, which Potency is on record?
**A.** 11.2 µM (active)

**Q.** `C[C@H](CO)N1C[C@H](C)[C@@H](CN(C)S(=O)(=O)c2ccc3c(c2)OCCCO3)OCc2cnnn2CCCC1=O` was tested. Which Potency did it give?
**A.** inactive

**Q.** `O=c1[nH]c(N2CCOCC2)cc2ccccc12` was tested. Which Potency did it give?
**A.** inactive

**Q.** Which Potency does the source give for `COc1ccc(N(C(=O)C2CSC(=O)C2)C(C(=O)NC(C)(C)C)c2ccncc2)cc1` (configuration not stated) here?
**A.** inactive

**Q.** For `CC(C)NC(=O)N1c2ccccc2Sc2ccccc21`, which Potency is on record?
**A.** inactive

**Q.** `COc1ccc(Cl)cc1C(Nc1cccnc1)c1ccc2cccnc2c1O` (configuration not stated) was tested. Which Potency did it give?
**A.** 12.6 µM (active)

**Q.** Which Potency does the source give for `Cc1ccc(NC(=O)CN(C)C(=O)c2cc(-c3ccco3)nc3ccccc23)cc1` here?
**A.** 8.91 µM (active)

**Q.** For `COCCn1c(SCC(=O)Nc2cccc(S(N)(=O)=O)c2)nc2cc(Cl)ccc2c1=O`, which Potency is on record?
**A.** inactive

**Q.** Which Potency does the source give for `COc1ccc(OC)c(NC(=O)CN(Cc2ccc(F)cc2)C2CCCCC2)c1` here?
**A.** inactive

**Q.** For `O=S(=O)(NCCC1=CCCCC1)c1cccc(S(=O)(=O)N2CCOCC2)c1`, which Potency is on record?
**A.** inactive

**Q.** Which Potency does the source give for `NS(=O)(=O)c1ccc(NC(=O)c2ccc(S(=O)(=O)N3CCc4ccccc43)cc2)cc1` here?
**A.** 14.1 µM (active)

**Q.** With `N=c1oc2ccc3ccccc3c2cc1C(N)=S` as the molecule, how does the Potency read?
**A.** inactive

**Q.** `Cc1ccc(Nc2nc(NCc3ccco3)c3ccccc3n2)cc1` was tested. Which Potency did it give?
**A.** 35.5 µM (active)

**Q.** Which Potency does the source give for `Cc1cc(NC(=O)CCCn2cc([N+](=O)[O-])cn2)n(Cc2ccc(F)cc2)n1` here?
**A.** inactive

**Q.** How did the Potency turn out when `CN(C)C(=O)c1ccc(NC(=O)COC(=O)C2=COCCO2)cc1` was run?
**A.** inactive

**Q.** How did the Potency turn out when `CCOc1ccccc1N1CSC2=C(C#N)C(c3c(OC)ccc4ccccc34)CC(=O)N2C1` (configuration not stated) was run?
**A.** 20 µM (active)

**Q.** `CCC(c1nnnn1Cc1ccco1)N(CCc1ccccc1)Cc1cc2ccc(OC)cc2[nH]c1=O` (configuration not stated) was tested. Which Potency did it give?
**A.** inactive

**Q.** For `CC(=O)c1ccc(NC(=O)c2noc3c2CCC3)cc1`, which Potency is on record?
**A.** 35.5 µM (active)
